For some assays here: Potency and affinity values are given separately. Calls of active or inactive are those of the source. Entries that show only a call come without a potency.

For experiment [1] the following is noted: Ebola virus entry reporter assay, green channel fluorescence.
For experiment [2] the following is noted: Ebola virus entry cell assay, ratio channel.

Consider `CO/N=C(\C(=O)N[C@@H]1C(=O)N2C(C(=O)O)=CCS[C@H]12)c1csc(N)n1`, for which the outcome in experiment [1] and in experiment [2] was inactive.

Consider `CN1C(=O)CC(=O)N(c2ccccc2)c2cc(Cl)ccc21`, for which the outcome in experiment [1] and in experiment [2] was inactive.

In the case of `CO/N=C(\C(=O)N[C@@H]1C(=O)N2C(C(=O)O)=C(C[N+]3(C)CCCC3)CS[C@H]12)c1csc(N)n1`, the compound was classed as inactive in experiment [1] and in experiment [2].

Take `CCNC(=O)[C@@H]1CCCN1C(=O)[C@H](CCCN=C(N)N)NC(=O)[C@H](CC(C)C)NC(=O)[C@@H](CC(C)C)NC(=O)[C@H](Cc1ccc(O)cc1)NC(=O)[C@H](CO)NC(=O)[C@H](Cc1c[nH]c2ccccc12)NC(=O)[C@H](Cc1cnc[nH]1)NC(=O)[C@@H]1CCC(=O)N1`: the compound was called inactive in experiment [1] and in experiment [2].

With `OCC(S)CS` (centres undefined), the compound was classed as inactive in experiment [1] and in experiment [2].

Regarding `CC(C)(O/N=C(\C(=O)N[C@@H]1C(=O)N2C(C(=O)[O-])=C(C[n+]3ccccc3)CS[C@H]12)c1csc(N)n1)C(=O)O`, the outcome in experiment [1] and in experiment [2] was inactive.

In the case of `N[C@@H](Cc1cc(I)c(Oc2ccc(O)c(I)c2)c(I)c1)C(=O)O`, the compound was classed as inactive in experiment [1] and in experiment [2].

In the case of `O=C(OC1C[C@@H]2CC3C[C@H](C1)N2CC3=O)c1c[nH]c2ccccc12` (some centres undefined), the call in experiment [1] and in experiment [2] was inactive.

With `CO[C@H]1C=CO[C@@]2(C)Oc3c(C)c(O)c4c(O)c(c(/C=N/N5CCN(C6CCCC6)CC5)c(O)c4c3C2=O)NC(=O)/C(C)=C\C=C[C@H](C)[C@H](O)[C@@H](C)[C@@H](O)[C@@H](C)[C@H](OC(C)=O)[C@@H]1C`, the result in experiment [1] and in experiment [2] was inactive.

As to `CN(C)CCc1c[nH]c2ccc(Cn3cncn3)cc12`, the result in experiment [1] and in experiment [2] was inactive.

In the case of `Nc1nc(/C(=C/CC(=O)O)C(=O)N[C@@H]2C(=O)N3C(C(=O)O)=CCS[C@H]23)cs1`, the compound was called inactive in experiment [1] and in experiment [2].

Take `COc1cc(NS(C)(=O)=O)ccc1Nc1c2ccccc2nc2ccccc12`: the compound was called inactive in experiment [1] and in experiment [2].

With `COc1cc(Br)c(C[N+]2(CCOCCC3CCC4CC3C4(C)C)CCOCC2)cc1OC` (centres undefined), the compound was classed as inactive in experiment [1] and in experiment [2].

`CCOC(=O)[C@H](CCc1ccccc1)N[C@H]1CCCN2CCC[C@@H](C(=O)O)N2C1=O`: the outcome in experiment [1] and in experiment [2] was inactive.

For the compound `C[C@@H]1[C@H](O)[C@@H](C)/C=C/C=C\C=C\C=C\C=C\C=C\C=C\[C@H](O[C@@H]2O[C@H](C)[C@@H](O)[C@H](N)[C@@H]2O)C[C@@H]2O[C@](O)(C[C@@H](O)C[C@@H](O)[C@H](O)CC[C@@H](O)C[C@@H](O)CC(=O)O[C@H]1C)C[C@H](O)[C@H]2C(=O)O` (stereo in doubt), the outcome in experiment [1] and in experiment [2] was inactive.

For the compound `NC[C@H]1O[C@H](O[C@H]2[C@H](O)[C@@H](O[C@H]3O[C@H](CO)[C@@H](O)[C@H](N)[C@H]3O)[C@H](N)C[C@@H]2N)[C@H](O)[C@@H](O)[C@@H]1O`, the result in experiment [1] and in experiment [2] was inactive.

On to `CC(C)CN(C[C@@H](O)[C@H](Cc1ccccc1)NC(=O)O[C@@H]1CCOC1)S(=O)(=O)c1ccc(N)cc1`, for which the outcome in experiment [1] and in experiment [2] was inactive.

On to `CO[C@H]1C=CO[C@@]2(C)Oc3c(C)c(O)c4c(O)c(c5c(c4c3C2=O)=NC2(CCN(CC(C)C)CC2)N=5)NC(=O)/C(C)=C\C=C/[C@H](C)[C@H](O)[C@@H](C)[C@@H](O)[C@@H](C)[C@H](OC(C)=O)[C@@H]1C`, for which the call in experiment [1] and in experiment [2] was inactive.

As to `CCOC(=O)C1=C[C@@H](OC(CC)CC)[C@H](NC(C)=O)[C@@H](N)C1`, the compound was called inactive in experiment [1] and in experiment [2].

As to `CO[C@@]1(NC(=O)C2SC(=C(C(N)=O)C(=O)O)S2)C(=O)N2C(C(=O)O)=C(CSc3nnnn3C)CS[C@@H]21` (some centres undefined), the compound was called inactive in experiment [1] and in experiment [2].

Turning to `CC(C)C[C@H]1C(=O)N2CCC[C@H]2[C@]2(O)O[C@](NC(=O)[C@@H]3C=C4c5cccc6[nH]c(Br)c(c56)C[C@H]4N(C)C3)(C(C)C)C(=O)N12`, the compound was called inactive in experiment [1] and in experiment [2].

On to `O=P(O)(O)C(O)(Cn1ccnc1)P(=O)(O)O`, for which the result in experiment [1] and in experiment [2] was inactive.

For `CCCc1nc(C(C)(C)O)c(C(=O)OCc2oc(=O)oc2C)n1Cc1ccc(-c2ccccc2-c2nn[nH]n2)cc1`, the call in experiment [1] and in experiment [2] was inactive.

Regarding `CCOC(=O)[C@H](CCc1ccccc1)N[C@@H](C)C(=O)N1[C@H](C(=O)O)C[C@H]2CCCC[C@@H]21`, the compound was called inactive in experiment [1] and in experiment [2].

`C=C1[C@H](CO)[C@@H](O)C[C@@H]1n1cnc2c(=O)[nH]c(N)nc21`: the call in experiment [1] and in experiment [2] was inactive.

As to `CC(CCc1ccccc1)NCC(O)c1ccc(O)c(C(N)=O)c1` (centres undefined), the outcome in experiment [1] and in experiment [2] was inactive.

With `CCN(CC)C(=O)[C@]1(c2ccccc2)C[C@@H]1CN`, the compound was called inactive in experiment [1] and in experiment [2].

With `O=C1[O][Bi][O]c2ccccc21`, the result in experiment [1] and in experiment [2] was inactive.

In general, AC50 refers to the concentration giving half of the maximal activity seen. For the compound `CC(C)(C)NC[C@H](O)COc1ccccc1C1CCCC1`, the call in experiment [1] was inactive. In addition, the AC50 in experiment [2] was 3.55 µM (active).

`C[C@]1(O)CC[C@H]2[C@@H]3CCC4=CC(=O)CC[C@]4(C)[C@@]3(F)[C@@H](O)C[C@@]21C`: the result in experiment [1] and in experiment [2] was inactive.

Consider `CN1[C@@H]2CCC[C@@H]1CC(NC(=O)c1nn(C)c3ccccc13)C2` (some centres undefined), for which the result in experiment [1] and in experiment [2] was inactive.

Turning to `Nc1nc(NC2CC2)c2ncn([C@@H]3C=C[C@@H](CO)C3)c2n1`, the compound was called inactive in experiment [1] and in experiment [2].

As to `C=CC1=C(C(=O)O)N2C(=O)[C@@H](NC(=O)/C(=N/OCC(=O)O)c3csc(N)n3)[C@H]2SC1` (stereo in doubt), the compound was classed as inactive in experiment [1] and in experiment [2].

For the compound `CCOc1cc(CC(=O)N[C@@H](CC(C)C)c2ccccc2N2CCCCC2)ccc1C(=O)O`, the compound was called inactive in experiment [1] and in experiment [2].

In the case of `CCC[C@@]1(CCc2ccccc2)CC(O)=C([C@H](CC)c2cccc(NS(=O)(=O)c3ccc(C(F)(F)F)cn3)c2)C(=O)O1`, the compound was classed as inactive in experiment [1] and in experiment [2].

For `CC1(C)S[C@@H]2[C@H](NC(=O)[C@H](N)c3ccc(O)cc3)C(=O)N2[C@H]1C(=O)O`, the compound was called inactive in experiment [1] and in experiment [2].

As to `NC(=O)CC[C@@H]1NC(=O)[C@H](Cc2ccccc2)NC(=O)[C@H](Cc2ccc(O)cc2)NC(=O)[C@@H](N)CSSC[C@@H](C(=O)N2CCC[C@H]2C(=O)N[C@@H](CCCN=C(N)N)C(=O)NCC(N)=O)NC(=O)[C@H](CC(N)=O)NC1=O`, the compound was called inactive in experiment [1] and in experiment [2].

The values are drawn from PubChem BioAssay (NCATS).
